Laboratory results taken from PubChem BioAssay AID602327 (NMMLSC, 2012).
Some of the results follow. Unmarked numbers belong to inactive results. The source made the active and inactive calls. Cut-off read from the data, not from the text of the source: active = inhibition above about 25%; inactive = the rest.

target: Lethal factor (Bacillus anthracis) (UniProt P15917); assay: Bacillus anthracis LF protease inhibitors, confirmation, biochemical, multiplex microsphere (AID 602327); conditions: multiplex microsphere protease cleavage assay; at 10 µM; active compounds read high
Sequence (P15917 whole entry, looked up): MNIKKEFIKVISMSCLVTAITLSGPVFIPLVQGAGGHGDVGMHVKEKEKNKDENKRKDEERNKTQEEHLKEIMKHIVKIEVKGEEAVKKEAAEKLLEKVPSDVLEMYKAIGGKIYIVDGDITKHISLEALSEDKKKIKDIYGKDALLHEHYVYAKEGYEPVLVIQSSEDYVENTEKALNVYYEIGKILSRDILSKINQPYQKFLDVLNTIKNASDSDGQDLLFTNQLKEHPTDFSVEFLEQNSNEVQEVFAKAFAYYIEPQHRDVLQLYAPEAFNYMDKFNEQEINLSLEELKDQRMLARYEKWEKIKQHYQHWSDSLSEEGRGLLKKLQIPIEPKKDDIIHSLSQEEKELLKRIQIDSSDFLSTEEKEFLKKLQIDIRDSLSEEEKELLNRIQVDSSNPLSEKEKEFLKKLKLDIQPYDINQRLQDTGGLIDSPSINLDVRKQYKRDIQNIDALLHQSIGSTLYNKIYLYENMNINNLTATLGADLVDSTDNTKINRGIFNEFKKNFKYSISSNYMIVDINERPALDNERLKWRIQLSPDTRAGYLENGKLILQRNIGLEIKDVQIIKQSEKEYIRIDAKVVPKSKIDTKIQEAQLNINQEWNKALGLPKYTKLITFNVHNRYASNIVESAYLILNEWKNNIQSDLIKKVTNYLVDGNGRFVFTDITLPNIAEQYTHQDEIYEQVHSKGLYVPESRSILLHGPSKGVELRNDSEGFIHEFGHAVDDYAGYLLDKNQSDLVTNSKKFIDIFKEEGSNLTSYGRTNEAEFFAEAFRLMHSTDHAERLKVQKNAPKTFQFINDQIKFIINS

Row | SMILES | inhibition
1 | COc1ccc(-c2cc3c(c4c2ccn4C)C2CCC3C2)cn1 (stereo not drawn) | 26.4% (active)
2 | O=C(OCC(=O)c1c[nH]c2ccccc12)c1cccc(O)c1 | -2.5%
3 | Cc1ccc(CNC(=O)c2cccc3c2C(=O)c2ccc(N4CCC(C)CC4)cc2S3(=O)=O)cc1 | 7.9%
4 | Cc1cc2cc(CNC(=O)c3ccc(S(=O)(=O)N4CCOCC4)cc3)ccc2[nH]1 | -0.8%
5 | CC(=O)OCCN(CCCn1c(-c2ccncc2)nc2ccccc21)c1nc(-c2ccc(C)cc2)cs1 | 0.3%
6 | Cc1cc2ccccc2n1CCNC(=O)COc1ccc2ccccc2c1 | 0.2%
7 | O=C(CN1CCN(c2ccccc2O)CC1)NC(=O)NCc1ccccc1 | -1.7%
8 | CCOc1ncccc1C(=O)OCC(=O)c1c[nH]c2ccccc12 | 10.4%
